# Test system: VDR:RXRa (NR concentration 270 nM, RXRa partner concentration 90 nM)
# Test: PBM binding z-score (relative to random genomic background probes); higher = stronger binding; sequences stand for … in GC…GCGATTGACAGCGTAGAATGAAGG
# Method: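 Protein-binding microarray (Agilent 4x180K custom design, double-stranded 60-nt probes: 5' GC cap, 34-nt variable region, 24-nt constant primer region; full probe sequence given). Purified or IVT nuclear receptor:RXRα heterodimers (3:1 NR:RXRα, mostly 270:90 nM) or homodimers were incubated for 1 h in PBS with 2% milk and no ligand, then detected with Alexa488 antibodies. Fluorescence from o1-orientation probes (~5 replicates averaged) was converted to z-scores against 500 random hg19 background probes. Variable regions are seed direct-repeat (DR0–DR5) sites, all their single-nucleotide variants and half-site ablations.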
row,Sequence,PBM binding z-score
1,GGAACGAGGGCAAGATGATAGCAGAGTTTGATGG,0.221
2,TCATATAGGTAAACAGGTGAAGGTCCGTAAGTTA,0.989
3,AGTCAAAGTTCAGGACGAGGTAACCTAAAGCACG,2.94
4,CGTACTGGGCCATTCAGAGGTCATTGATCATATG,4.27
5,CCAACTAGGTCAAGGACAGTGAATCTCCGCACGC,1.16
6,GCGACTGGGGCATCAGCACGTTACCATAACTTAA,-0.365
7,AAGACAGGGTCACTAGGCCAGAGTAGGTACGAAT,3.9
8,GCTGCTAGGTCAGGTTGGTCACCTAACGGGTACG,0.967
9,GGAACGAGGGCAAATTTGATAGCATCTGTCGACG,0.619
10,ATATGTAGGTTACATCCGGGTCATTCATGCTATG,4.1
11,TAGCCTAGGCCATTGGGCCAGTATAGTACGCATC,-0.626
12,TCTTGTAGATCAGCAGGTTAAGAAGGCTGGCCAA,0.724
13,CGTACGAGGGCATGAGTTGATAGCAAATGCCGAT,1.36
14,CTAACGAGGGCATGAGTTGATAGCAAATGCCGAT,1.4
15,ATACGAAGGTGATCGTGAGGTCGTTGATACTAAC,3.09
16,GTACCCAGGTGAATAGGTCGTTGATGAGTAGGCG,0.54
17,GCGACTGGGGTATCAGCAGGTTACCATAACTTAA,-0.202
18,TCATATAGGTAAAAGGTGACAGTCGGTGTGGTAA,1.35
19,CCTATTTGTTGACCATAAGGGCAACCGAAGCTCG,1.09
20,CCGACTGAGGCAGAAAGGTTACCATACCATCCGG,0.732

row,Sequence,PBM binding z-score
1,AGAATGAGGTTATACGGAGATCAGGGAAGAAAGT,1.56
2,CCTAGCAGGCCAATCTGTGTCACTCAAGGCTTGA,-0.331
3,TATACCGGGTCAAAGGCCAGAGTACGAATGTCGA,3.9
4,CCAGACAGGTGAAAGGTAACCCAGTCTGGTACGC,0.645
5,ATACCAAGGTGATCGTGAGGTCGTTCATACTAAC,3.58
6,ACTCGGAGGCCAAAGGTCAGAGCTACGCCAGTGA,3.11
7,CCTACTAGGCCAAGGTCATTGATCAGTCAAAGCA,3.48
8,GCTAGTTGGTCAGTAAAAGGTCACACATCGGTCG,3.96
9,CGTCAAGGTTCAACTAAGGTAACGTAAAGCACGC,3.94
10,ACTAGCAGGCCAAGGGTCTCTCAAGATTAGTCCG,-0.657
11,ATCGAAAGGCCGTGAGGTGAGTATACAGAAAGGC,-0.0584
12,CATACAGGGTCACCTAGGCCAGAGTAGGGACGGC,5.14
13,CGTCAAATTTCAAGGTAACGTAACAGAAAGCAGC,0.0191
14,AGAATGAGGTTAATAAGATCAGGGAATTGCGGTC,2.02
15,ACTAGCTGGCCAAGGGTCACTCAAGATTAGTCCG,2.59
16,CCTCCTGGGCCATCAGGTCATTGATATCAACGTT,1.76
17,GCGAGTGGGGCATCAGCAGGTTACCATAACTTAA,0.049
18,TCAAACAGGTGAAGGTAACTCAGGTACGCAGTCG,1.13
19,CCTCACGGGTCAAGGTTATAGCACGGGTGGTACG,3.18
20,CAAACTAGGTCAGCGGAAGGTCAAAGTCCGCATG,5.07
